Reference: PubChem BioAssay
“And” between values parts separate entries of the source, which are not always exact repeats. Equal values may be shown once. The source made the active and inactive calls. Unless noted, how the calls were made is not given here.

Legend:
[1] = test system: XIP peptide (Xip251-270) binding; assay: small-molecule binders of XIP peptide, primary screen, biochemical, small-molecule microarray, fluorescence 635/667 nm, 0.1 µg/mL protein (AID 1182); conditions: fluorescent protein binding, 635 nm, higher = more signal, called active from +8 up or from −8 down
XIP peptide (Xip251-270) = assay: small-molecule binders of XIP peptide, primary screen, biochemical, small-molecule microarray, fluorescence 635/667 nm, 0.5 µg/mL protein (AID 1183); conditions: small-molecule microarray binding, fluorescence 635 nm; higher = more signal
[2] = Plasmodium falciparum growth inhibition, primary screen, strain 3D7, DAPI fluorescence, 100 nL (AID 1184);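 further: parasites grown inside human red blood cells in medium with human serum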; conditions: P. falciparum 3D7 growth, 3 d, higher = more signal
[3] = target: Homeobox protein Hox-A13 (Mus musculus) (UniProt Q62424); assay: inhibitors of HoxA13-DNA binding, primary screen, biochemical, fluorescence polarization, labeled oligonucleotide (AID 1185); conditions: 15 min, higher = more signal, called active from +8 up or from −8 down
[4] = inhibitors of hydroxyurea-induced Chk1 phosphorylation, primary screen, imaging, HeLa, phospho-Chk1 antibody, percent positive cells (AID 1186); conditions: hydroxyurea-induced phospho-Chk1 immunofluorescence imaging, higher = more signal
[5] = inhibitors of hydroxyurea-induced Chk1 phosphorylation, primary screen, imaging, HeLa, phospho-Chk1 nuclear intensity (AID 1187); conditions: hydroxyurea-induced phospho-Chk1 immunofluorescence imaging, higher = more signal

Chain of Homeobox protein Hox-A13 (Mus musculus) (Q62424 whole entry, looked up): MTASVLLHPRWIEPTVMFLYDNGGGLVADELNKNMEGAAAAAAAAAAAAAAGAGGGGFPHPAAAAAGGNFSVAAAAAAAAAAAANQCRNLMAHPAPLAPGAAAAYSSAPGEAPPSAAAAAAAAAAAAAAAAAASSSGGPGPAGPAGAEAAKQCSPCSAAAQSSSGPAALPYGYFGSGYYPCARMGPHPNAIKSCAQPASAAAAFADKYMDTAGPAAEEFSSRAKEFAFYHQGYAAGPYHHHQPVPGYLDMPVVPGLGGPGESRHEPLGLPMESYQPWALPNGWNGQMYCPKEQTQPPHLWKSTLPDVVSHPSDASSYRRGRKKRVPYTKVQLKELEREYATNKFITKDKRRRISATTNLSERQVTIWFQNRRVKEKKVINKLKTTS

Compound	composite z-score [1]	composite z-score (XIP peptide (Xip251-270))	z-score [2]	z-score [3]	z-score [4]	z-score [5]
C=CCN(C(=O)C(c1cccs1)N(C(=O)/C=C\C(=O)O)C(C)(C)CO)c1ccc(OC)cc1 (stereo not given)	-0.114 (inactive) and 0.302 (inactive)	-1.17 and -0.372	-0.89 and 0.294	-0.168 (inactive) and -2.07 (inactive)	-0.951 (inactive) and -0.63 (inactive)	-1.17 (inactive) and -0.0664 (inactive)
C=CCN(CCCCC)C(=O)C1N(C(C)(C)CO)C(=O)C2C(C(=O)O)C3C=CC21O3 (stereo not given)	-0.53 (inactive) and -1 (inactive)	-0.417 and -1.97	-0.0999 and 0.86	-0.598 (inactive) and 0.0686 (inactive)	0.0341 (inactive) and -0.15 (inactive)	0.436 (inactive) and 0.287 (inactive)
COC(=O)[C@@]1(Cc2ccccc2)[C@H]2c3cc(C(=O)N(C)C)n(C[C@H](O)CO)c3C[C@H]2CN1C(=O)c1ccccc1	0.386 (inactive) and -0.28 (inactive)	-0.0997 and 0.84	-0.894 and -0.297	-2.22 (inactive) and -4.41 (inactive)	-0.601 (inactive) and 1.42 (inactive)	-0.292 (inactive) and 1.06 (inactive)
C=CCN1C(=O)[C@]2(O[C@H](CCn3cc(CCO)nn3)[C@@H]([Si](C)(C)c3ccc(OC)cc3)[C@@H]2C)c2cc(N3C(=O)c4cccc5cccc3c45)ccc21	0.0184 (inactive) and 0.416 (inactive)	0.577 and 0.719	-2.67 and -2.76	-5.18 (inactive) and -5.57 (inactive)	-1.98 (inactive) and -1.13 (inactive)	-1.8 (inactive) and -1.3 (inactive)
C=C[C@@H](OC)[C@H](O)c1ccc(OCCO)cc1	0.602 (inactive) and -0.746 (inactive)	0.524 and 0.496	-0.748 and 0.0067	-0.717 (inactive) and -0.113 (inactive)	-0.949 (inactive) and -0.429 (inactive)	0.0246 (inactive) and 0.283 (inactive)
COC(=O)[C@@]1(Cc2ccc(F)cc2)[C@H]2c3cc(C(=O)N4CCCC4)n(Cc4c(CO)[nH]cc(C)c4=O)c3C[C@H]2CN1C(=O)c1ccccc1	1.1 (inactive) and 0.516 (inactive)	-0.307 and 0.761	-1.4 and -1.6	-5.99 (inactive) and -5.23 (inactive)	0.113 (inactive) and 0.998 (inactive)	0.0243 (inactive) and 0.533 (inactive)
C[N+](C)(C)CCCCNC(=O)[C@@H]1C[C@@H]2C(=O)N[C@@H](CCCC[N+](C)(C)C)C(=O)N2[C@@H]1c1cccc(OCCO)c1	0.785 (inactive) and 1.87 (inactive)	0.697 and 0.917	-0.0982 and -0.462	-0.648 (inactive) and -1.01 (inactive)	-0.123 (inactive) and -0.528 (inactive)	0.0051 (inactive) and -0.229 (inactive)
CCOC(=O)[C@@H]1CC=C2CC1C(=O)N1CCC[C@@H]1[C@H]2O[Si](C)(C)C(C)(C)C (stereo not given in full)	-1.06 (inactive) and -0.793 (inactive)	-1.29 and -0.354	1.82 and -0.618	-1.82 (inactive) and -4.44 (inactive)	0.113 (inactive) and -0.726 (inactive)	0.0897 (inactive) and -0.761 (inactive)
C=CCN(C(=O)C(c1cccs1)N(C(=O)/C=C\C(=O)O)c1c(Cl)cccc1CO)C(C)(C)C (stereo not given)	-0.0516 (inactive) and 0.0403 (inactive)	0.689 and -1.16	1.83 and 1.67	0.131 (inactive) and -0.43 (inactive)	0.221 (inactive) and 0.501 (inactive)	0.711 (inactive) and 0.634 (inactive)
CCOC(=O)C[C@H]1[C@H](OC(=O)c2ccccc2-c2ccccc2)[C@@H](NC(=O)Cc2ccc(OC)cc2)c2cc(OCCCO)ccc2N1C(=O)Cc1ccc(OC)cc1	0.645 (inactive) and -0.44 (inactive)	0.0988 and -0.0465	-1.83 and -1.26	-0.622 (inactive) and -3.3 (inactive)	-0.901 (inactive) and 0.898 (inactive)	-0.496 (inactive) and 0.836 (inactive)
CCOC(=O)C[C@H]1[C@H](OC(=O)c2ccccc2-c2ccccc2)[C@@H](NC(=O)c2ccccc2)c2cc(OCCCO)ccc2N1C(=O)c1ccc2ccccc2n1	-0.196 (inactive) and 0.367 (inactive)	-0.0343 and 0.393	-0.345 and 0.0894	-3.24 (inactive) and -1.56 (inactive)	0.105 (inactive) and -0.0471 (inactive)	0.118 (inactive) and -0.0805 (inactive)
C=C[C@@H](C)[C@H](O)c1ccc(O)c2ccccc12	-0.299 (inactive) and 0.342 (inactive)	0.892 and 0.102	-0.559 and 0.666	-3.78 (inactive) and -2.87 (inactive)	0.311 (inactive) and 0.801 (inactive)	0.0888 (inactive) and 0.837 (inactive)
C=CC[C@@H](O)c1ccc(OCCO)cc1	-0.0335 (inactive) and 0.172 (inactive)	0.184 and -0.25	0.667 and 0.717	-0.948 (inactive) and -0.931 (inactive)	-0.442 (inactive) and -0.507 (inactive)	0.186 (inactive) and -0.0561 (inactive)
C=CCN(Cc1ccccc1)C(=O)C1N(CCOCCO)C(=O)C2C(C(=O)O)C3C=CC21O3 (stereo not given)	0.463 (inactive) and -0.202 (inactive)	-1.03 and -0.657	-0.506 and -0.253	0.429 (inactive) and -0.659 (inactive)	-0.0844 (inactive) and 1.49 (inactive)	0.031 (inactive) and 1.13 (inactive)
C=CCN(CCCCC)C(=O)C(c1cccs1)N(C(=O)/C=C\C(=O)O)c1c(Cl)cccc1CO (stereo not given)	-0.527 (inactive) and 0.809 (inactive)	-1.88 and -0.229	0.114 and -0.445	-0.0384 (inactive) and -1.57 (inactive)	0.79 (inactive) and 0.313 (inactive)	0.728 (inactive) and 0.468 (inactive)
C=CCN(C(=O)C(c1cccs1)N(C(=O)/C=C\C(=O)O)C(C)(C)CO)C(C)(C)C (stereo not given)	0.075 (inactive) and -0.479 (inactive)	-0.796 and 0.851	0.37 and -0.0391	0.692 (inactive) and 0.558 (inactive)	-0.225 (inactive) and -0.215 (inactive)	0.269 (inactive) and 0.799 (inactive)
CC(CO)N1C(=O)[C@@H]2C3C(=O)OCCC=C[C@H]3OC23C=CCN(c2ccc4ccccc4c2)C(=O)[C@@H]13 (stereo not given in full)	0.62 (inactive) and -0.143 (inactive)	0.713 and 0.135	-0.526 and 0.0547	-6.14 (inactive) and -5.9 (inactive)	-0.437 (inactive) and 0.0615 (inactive)	0.0032 (inactive) and 0.0969 (inactive)
C=CCN(Cc1ccccc1)C(=O)C1N(C(C)(C)CO)C(=O)C2C(C(=O)O)C3C=CC21O3 (stereo not given)	0.102 (inactive) and -0.207 (inactive)	0.234 and -0.526	0.379 and -0.247	-0.255 (inactive) and -0.187 (inactive)	-0.401 (inactive) and -0.113 (inactive)	-0.326 (inactive) and -0.297 (inactive)
CC(C)[Si]1(C(C)C)OCc2cc(CCCc3cc4c(c(CCc5ccccc5)n3)[Si](C(C)C)(C(C)C)OC4)nc(CCc3ccccc3)c21	-0.189 (inactive) and -0.0317 (inactive)	-1.31 and -0.189	0.0742 and 1.55	-1.38 (inactive) and -0.138 (inactive)	-0.72 (inactive) and 0.618 (inactive)	-0.625 (inactive) and -0.0158 (inactive)
C=CCN(CCCCC)C(=O)C1N(CCOCCO)C(=O)C2C(C(=O)O)C3C=CC21O3 (stereo not given)	0.901 (inactive) and -0.15 (inactive)	0.571 and -1.58	0.234 and 0.841	-1.09 (inactive) and -0.752 (inactive)	0.0583 (inactive) and 0.485 (inactive)	0.233 (inactive) and -0.0615 (inactive)
C=CCN(C(=O)C1N(c2c(Cl)cccc2CO)C(=O)C2C(C(=O)O)C3C=CC21O3)c1ccc(OC)cc1 (stereo not given)	-0.241 (inactive) and -0.23 (inactive)	0.74 and 0.312	-0.927 and 0.408	-1.96 (inactive) and 0.908 (inactive)	-0.6 (inactive) and -1.27 (inactive)	0.0631 (inactive) and -0.682 (inactive)
O=C1NC(=O)C2C1C=CC(C(O)c1ccc([N+](=O)[O-])cc1)N2Nc1ccc(Cl)cc1Cl (stereo not given)	0.376 (inactive) and 0.385 (inactive)	0.762 and 0.163	0.698 and 0.664	-5.8 (inactive)	-0.85 (inactive) and -0.665 (inactive)	-1.15 (inactive) and -0.297 (inactive)
C=CCN(C(=O)C1N(CCOCCO)C(=O)C2C(C(=O)O)C3C=CC21O3)c1ccc(OC)cc1 (stereo not given)	-0.675 (inactive) and -0.315 (inactive)	0.138 and 0.24	0.301 and -0.0133	-1.06 (inactive) and -0.636 (inactive)	0.0962 (inactive) and 0.399 (inactive)	-0.087 (inactive) and 0.191 (inactive)
C=CC[C@@H](O)c1ccc(O)c(F)c1	-0.316 (inactive) and -0.555 (inactive)	0.849 and -1.57	0.408 and -0.881	-2.13 (inactive) and -0.155 (inactive)	-0.0057 (inactive) and -0.138 (inactive)	-0.268 (inactive) and -0.321 (inactive)
C=CCN(C(=O)C1N(CCCCCCO)C(=O)C2C(C(=O)O)C3C=CC21O3)c1ccc(OC)cc1 (stereo not given)	1.14 (inactive) and 1.15 (inactive)	-2.27 and -0.654	-0.424 and 0.0379	-1.08 (inactive) and -0.0174 (inactive)	-0.598 (inactive) and -0.471 (inactive)	-0.451 (inactive) and -0.198 (inactive)
